Assay outcomes as filed in PubChem.
This is a sample that favours compounds with a hit; in the whole collection about 1.6% have one here.
Vif imaging = blocks HIV Vif function. 0.35% of 340,000 active. AID 602346. HEK293T cells, Vif self-association by quenched fluorescence, imaging, 24 h. inhibition, % at 7.49 µM; in the data active means inhibition above about 50%, passing the limit was not always enough
Myeloid diff 2 = compounds promoting myeloid differentiation. AID 624256. ER-HoxA9 myeloid progenitors, lysozyme-GFP differentiation, flow cytometry. 1% of 360,000 active. calls only at 10 µM;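 active means normalized GFP-positive differentiation at or above the plate's own cutoff, the solvent-only control mean plus 3 SD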;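 further: cells exposed to compound for four days before flow analysis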
Glyco luc inh = blocks N-linked glycosylation in D54 reporter cells; 0.23% of 360,000 active; reporter increase, % at 12.5 µM; AID 588692; D54 ERlucT glycosylation luciferase reporter, 24 h; percent of 100 nM tunicamycin response;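 active means mean luciferase reporter signal, scaled so untreated is 0 and the glycosylation-blocking control 100, at or above a set limit in every replicate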;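 further: luciferase carries N-glycosylation sites so blocking glycosylation raises the light; 0% = median of neutral control wells and 100% = median of 100 nM tunicamycin wells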
RAD54 branch = RAD54 (human) branch migration inhibition. RAD54 Holliday junction branch migration, FAM/BHQ fluorescence. AID 602329. Q92698. 0.14% of 360,000 active. inhibition, % at 10.4 µM;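 active means mean normalized replicate activity at least 40 and at least half of replicates scoring 40 or more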;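 further: 0% = median of neutral control wells and 100% = median of positive control wells; inhibitors cause a drop in the FAM fluorescence signal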
ABCB6 inh MLPCN = blocks the human ABCB6 transporter; AID 602162; K562-ABCB6 porphyrin accumulation, flow cytometry, 1 h; active compounds read low; fluorescence ratio to DMSO, % at 10 µM; Q9NP58; 0.19% of 360,000 active;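 active means fluorescence ratio to DMSO below 75%, the collection mean minus 3 SD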;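 further: signal is porphyrin accumulated inside mitochondria; 100% equals median channel fluorescence of DMSO control wells; lower ratio means ABCB6 inhibition with less porphyrin fluorescence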
Target sequence (Q9NP58 whole entry, looked up): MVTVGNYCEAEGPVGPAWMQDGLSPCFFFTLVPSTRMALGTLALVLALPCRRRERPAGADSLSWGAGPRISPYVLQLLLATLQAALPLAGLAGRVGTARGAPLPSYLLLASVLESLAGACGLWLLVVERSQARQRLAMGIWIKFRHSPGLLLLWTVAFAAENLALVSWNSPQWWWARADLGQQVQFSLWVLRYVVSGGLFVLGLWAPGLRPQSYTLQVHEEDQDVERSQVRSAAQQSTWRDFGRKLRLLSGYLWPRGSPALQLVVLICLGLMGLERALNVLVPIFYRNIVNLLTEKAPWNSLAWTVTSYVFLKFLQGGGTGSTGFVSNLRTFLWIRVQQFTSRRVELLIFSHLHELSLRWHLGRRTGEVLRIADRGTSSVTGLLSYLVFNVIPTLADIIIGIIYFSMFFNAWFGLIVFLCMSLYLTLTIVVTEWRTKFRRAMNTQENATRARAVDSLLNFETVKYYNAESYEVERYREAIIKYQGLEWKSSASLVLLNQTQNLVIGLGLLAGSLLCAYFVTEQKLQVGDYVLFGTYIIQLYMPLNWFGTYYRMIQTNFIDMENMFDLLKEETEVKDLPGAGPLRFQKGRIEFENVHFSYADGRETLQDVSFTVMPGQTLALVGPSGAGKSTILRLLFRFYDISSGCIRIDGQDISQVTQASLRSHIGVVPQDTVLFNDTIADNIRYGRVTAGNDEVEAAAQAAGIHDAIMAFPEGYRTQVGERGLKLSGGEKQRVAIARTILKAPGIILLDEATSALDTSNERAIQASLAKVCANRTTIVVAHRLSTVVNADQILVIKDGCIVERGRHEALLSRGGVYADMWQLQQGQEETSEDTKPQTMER
Myeloid diff = promotes myeloid progenitor differentiation | shares compounds with Myeloid diff 2 | ER-HoxA9 myeloid progenitors, GFP/Mac1 double-positive flow | calls only | 2% of 2,300 active | AID 651706;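 active means share of green or green-and-red cells above 9 and 9% in run 1 or 4 and 3% in run 2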
GFP autofluor = flagged as fluorescent in myeloid differentiation counter-screen. shares compounds with Myeloid diff 2. ER-HoxA9 myeloid progenitors, no estrogen, GFP autofluorescence flow cytometry; vehicle wells 0%, positive control 100%. fluorescence response, % (concentration not given with the values). 7.4% of 2,300 active. AID 651707;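 active means over 5% cells positive for green fluorescent reporter, or over 2% positive for both it and APC stain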;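 further: range taken on the double positive population between DMSO and positive control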
The depositor's hits bear a star; i = inactive; . = no result shown; + = active, no number.

SMILES	Vif imaging	Myeloid diff 2	Glyco luc inh	RAD54 branch	ABCB6 inh MLPCN	Myeloid diff	GFP autofluor
CC(C)CC#Cc1cnc2c(c1)C(=O)N([C@H](C)CO)C[C@H](C)[C@@H](CN(C)C(=O)c1cnccn1)O2	.	.	.	7.5	.	.	.
COc1cccc(NC(=O)N2C[C@@H](O)COC[C@H]3O[C@@H](CC(=O)NCc4ccccc4F)CC[C@@H]32)c1	.	.	.	2.9	.	.	.
OC[C@@H]1[C@H](c2ccc(C#CC3(O)CCCC3)cc2)[C@H]2CN(Cc3cccnc3)CCCCN12	.	.	.	-5.7	.	.	.
Cc1ccc(-c2noc(CN(C(=O)CCN3C(=O)c4ccccc4C3=O)C(C)C)n2)cc1	2.2	+	0.5	-9.3	95.0	i	0.5
COc1ccc(S(=O)(=O)N(c2onc(C)c2Cl)S(=O)(=O)c2ccc(OC)cc2)cc1	-1.0	i	3.9	-2.1	82.0	i	0.4
CS(=O)(=O)N(Cc1ccc(Cl)cc1)c1ccc(C(=O)NCCSc2ccccn2)cc1	0.0	+	-5.3	13.1	89.0	i	3.9
Cc1noc(C)c1NC(=O)Nc1ccc2c(c1)CC(=O)N([C@@H](C)CO)C[C@H](C)[C@@H](CN(C)Cc1ccccc1)O2	.	.	.	0.4	.	.	.
C=Cn1cc[n+](CC(=O)c2ccc(OC)cc2)c1	-10.3	+	1.3	1.0	94.0	i	0.6
C[C@@H]1CN([C@@H](C)CO)C(=O)c2cc(NC(=O)c3ccccc3)ccc2O[C@@H](C)CCCCO[C@@H]1CN(C)Cc1ccncc1	.	.	.	-4.4	.	.	.
CC(=O)Oc1ccc(/C=N/NC2=NS(=O)(=O)c3ccccc32)cc1	9.9	i	-0.6	8.1	96.0	.	.
N#C/C(=C/c1ccc([N+](=O)[O-])cc1)C(N)=O	-11.3	i	4.6	.	100.0	.	.
CC(c1ccccc1)N1C(=O)CC(Sc2ncccc2C(=O)O)C1=O (stereo unspecified)	7.1	.	0.8	.	98.0	i	3.4
COc1ccc2c(c1)-c1ccccc1S(=O)(=O)N2C(C)=O	1.6	i	-0.2	3.0	96.0	i	0.0
NC(=O)CC(NC(=O)c1ccc(Br)cc1)c1ccc(N2CCN(c3ccccc3)CC2)c([N+](=O)[O-])c1 (stereo unspecified)	-0.1	i	4.1	0.2	88.0	.	.
Cc1ccccc1N1C(=O)C(Cc2ccc(F)cc2)S/C1=C(\C#N)C(N)=O (stereo unspecified)	-2.2	i	-3.5	-8.3	97.0	i	4.9
O=C(NCC[C@H]1CC[C@@H](NC(=O)c2cccnc2)[C@H](CO)O1)Nc1ccc(Cl)cc1	.	.	.	11.8	.	.	.
CCc1nnc(NC(=O)CCS(=O)(=O)Cc2ccccc2)s1	16.0	+	-5.0	3.9	96.0	i	1.0
C[C@@H]1CN([C@@H](C)CO)C(=O)c2cc(NC(=O)NC3CCCCC3)ccc2O[C@@H](C)CCCCO[C@H]1CN(C)C(=O)Cc1ccccc1	.	.	.	-6.1	.	.	.
COC(=O)c1cc(NS(=O)(=O)c2ccc3c(c2)CCC(=O)N3)cc(C(=O)OC)c1	2.1	+	0.2	1.9	94.0	i	0.0
COc1ccc(/C=N/NC2=NS(=O)(=O)c3ccccc32)cc1OC(C)=O	-10.7	i	0.6	8.9	107.0	i	0.0
O=c1cc(-c2ccc(Cl)cc2)oc(=O)[nH]1	-3.0	i	-0.2	.	100.0	.	.
CCCC(C(=O)NC1CCCC1)N(Cc1ccc(OC)cc1)C(=O)c1snc(C(N)=O)c1N (stereo unspecified)	11.7	i	-2.5	-12.9	100.0	.	.
Cc1cccc(NS(=O)(=O)c2ccc(C)c(C(=O)NC3CCN(Cc4ccccc4)CC3)c2)c1	0.7	+	-3.6	16.7	101.0	i	0.0
COCC(=O)Nc1ccc2c(c1)C(=O)N(C)[C@@H]1CC[C@H](CC(=O)NCc3ccccc3F)O[C@H]1CO2	.	.	.	0.9	.	.	.
CCCCN1C(=O)/C(=C/C=C2\SCCN2C)SC1=S	16.9	i	0.9	.	117.0	.	.
SMILES	Vif imaging	Myeloid diff 2	Glyco luc inh	RAD54 branch	ABCB6 inh MLPCN	Myeloid diff	GFP autofluor
O=C(NC(=S)Nc1ccc(Cc2ccncc2)cc1)c1ccccc1	0.6	+	1.3	-3.4	94.0	i	5.4*
O=C1C(O)=C(O)C(=O)c2ccccc21	0.8	i	2.3	-6.9	108.0	i	0.3
C[C@H]1CN([C@@H](C)CO)C(=O)c2cc(-c3cccnc3)cnc2O[C@@H]1CN(C)C(=O)Cc1cccnc1	.	.	.	2.4	.	.	.
COc1cc(CC(=O)OCC(=O)c2c[nH]c3ccccc23)cc(OC)c1OC	0.0	i	8.8	-17.6	99.0	i	9.7*
Cc1ccc2nc3c(cc(C(=O)NCc4ccccc4)c(=N)n3CCCn3ccnc3)c(=O)n2c1	-1.3	i	7.0	27.1	100.0	.	.
COc1ccccc1OCc1ccc(C(=O)NN)cc1	16.9	i	-1.1	0.8	100.0	i	0.0
O=C1OCC2=C1C(c1ccc(F)cc1)c1cc3c(cc1N2)OCO3 (stereo unspecified)	33.2	.	15.3	.	98.0	.	.
Nc1nnc(CCOc2ccccc2Cl)s1	-10.9	i	1.6	2.6	96.0	i	0.3
COCC(=O)Nc1ccc2c(c1)[C@@H]1C[C@@H](CC(=O)O)O[C@@H](CO)[C@@H]1O2	.	.	.	-9.2	.	.	.
COc1ccc(NC(=O)N2C[C@@H](O)COC[C@@H]3O[C@H](CC(=O)N4CCN(C)CC4)CC[C@H]32)cc1	.	.	.	4.3	.	.	.
CCOc1ccccc1-n1c(SCC(=O)N(C(C)C)C(C)C)nnc1-c1cccnc1	9.7	i	0.1	-2.2	97.0	i	0.0
CCN(CC(=O)NC(=O)NC1CCCCC1)Cc1nc2ccccc2c(=O)[nH]1	-12.4	i	-0.7	.	95.0	.	.
CCOC(=O)C1(CCOc2ccccc2)CCN(Cc2cccc(OC)c2)CC1	-2.3	+	-3.1	7.3	99.0	i	0.0
CC1(C(=O)NS(=O)(=O)c2ccc(Cl)cc2)CCN1C(=O)Cc1ccc(-c2ccccc2)cc1 (stereo unspecified)	20.2	i	1.3	-2.4	93.0	.	.
COc1ccc2c(ccc[n+]2CC(=O)c2ccccc2)c1	3.5	i	1.1	-3.0	106.0	.	.
C/C=C/c1ccc([C@H]2[C@H]3CN(S(=O)(=O)c4cccs4)CCCCN3[C@H]2CO)cc1	.	.	.	3.2	.	.	.
NC(=O)NC(Cc1ccccc1)c1ccccc1 (stereo unspecified)	.	+	-1.1	5.3	100.0	i	0.3
COc1nc(-c2ccccc2)nc(C)c1CC(=O)O	2.4	i	1.2	-5.5	99.0	i	0.0
COc1ccccc1CNC(=O)CSc1ccsc1[N+](=O)[O-]	7.0	i	-0.8	.	107.0	i	0.9
N#Cc1nc(-c2cccs2)oc1NCc1ccco1	-2.6	i	4.8	-19.2	100.0	i	0.5
Cc1cc(C(=O)CN2C(=O)NC3(CCCc4ccccc43)C2=O)c(C)n1Cc1ccccc1 (stereo unspecified)	17.6	i	0.7	.	99.0	.	.
